The list is not random: actives were taken first. Their share in the collection is about 12%.
L major viab: reduces viability of Leishmania major promastigotes; AID 1063; resazurin fluorescence viability; inhibition, % at 10 µM; 200,000 compounds, 9% hits; in the data active = inhibition above about 50%;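 also: promastigotes grown with compound for 44 hours at 28 °C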
WT yeast gro inh: growth inhibition of WT yeast, mitochondrial fusion screen; inhibition, % at 10 µM; mitochondrial fusion phenotypic screen, WT strain; 190,000 compounds, 2.1% hits; in the data active = inhibition above about 58%; tested in S. cerevisiae
CHOP inhibitor: CHOP inhibition in unfolded protein response; CHO-K1 CHOP-promoter luciferase, tunicamycin-induced, 15-18 h; inhibition, % at 10 µM; 220,000 compounds, 3.8% hits; AID 2732;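 active = compounds that reduced the stress-induced luciferase reporter signal by more than about 70% of percent inhibition, limit read from the data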;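 also: 0% = tunicamycin plus vehicle and 100% = wells without tunicamycin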
Arbovirus inh: arbovirus infection inhibition. inhibition, % at 10 µM. arbovirus infection cell-based antiviral screen. 200,000 compounds, 0.37% hits. AID 1251; in the data active = inhibition above about 30%
Active calls of the source: *; . = not tested or not shown.

SMILES	L major viab	WT yeast gro inh	CHOP inhibitor	Arbovirus inh
CC(C)(C)c1ccc(-c2nnc(SCCN3C(=O)c4ccccc4C3=O)o2)cc1	-3.1	26.6	59.7	-2.2
Cc1cccc(-c2ncc(CN3CCN(CCC(C)C)C(CCO)C3)cn2)c1 (stereo not given)	73.8*	13.5	5.6	-2.8
CC(c1ccccc1)N1CCC(CNC(=S)Nc2cccc(Cl)c2)C1 (stereo not given)	94.9*	20.1	13.5	-27.3
O=C(O)C1=C[C@H](c2ccc(Br)cc2)C[C@H](OCc2ccc(CO)cc2)O1	-9.5	-10.4	-4.5	3.7
O=C(c1ccc(C(F)(F)F)cc1)C1CCCN(C(=O)CCN2CCCO2)C1 (stereo not given)	-7.3	-5.4	-7.9	5.8
CCOc1ccc(C(=O)NN2C(=O)C3C4C=CC(O4)C3C2=O)cc1 (stereo not given)	-3.9	8.2	-9.3	5.0
CN(CCn1ccnc1)Cc1cn(-c2ccccc2)nc1-c1ccc2c(c1)OCO2	93.6*	20.2	8.5	9.4
COc1cccc(NC(=O)N2CCC(N3CCCCC3)CC2)c1	-1.5	-13.1	-28.8	-0.1
COc1ccc(C2CC(c3ccccc3OC(C)=O)=NN2C(=O)/C=C/c2ccccc2)cc1 (stereo not given)	97.1*	32.0	42.6	-5.8
COc1ccc(C)cc1-n1nnnc1SCC(=O)Nc1cccnc1Cl	92.0*	14.4	11.8	4.3
CCCC(C)C(=O)OCC(=O)NCc1ccc(OC)c(OC)c1 (stereo not given)	-7.9	-13.6	12.0	4.0
COc1ccc(NC(C)C(=O)Nc2cc(C(F)(F)F)ccc2N2CCOCC2)c(OC)c1 (stereo not given)	72.1*	49.1	68.8	-14.0
CCN(c1ccccc1)S(=O)(=O)c1cnc[nH]1	-5.9	59.4*	2.7	18.4
CC(=O)Nc1nc(-c2ccccc2)nc(-c2ccccc2OC(C)=O)n1	5.6	37.3	90.4*	-6.9
OCC1(Cc2cccc(Cl)c2)CCCN(Cc2cn[nH]c2C2CCCCC2)C1 (stereo not given)	36.3	-8.7	64.0	-19.7
COCC(=O)Nc1ccc(Nc2ccccc2)cc1	40.0	-6.8	7.1	-19.2
COc1ccc2cc3cc(C(=O)NCCCN4CCc5ccccc5C4)sc3nc2c1	95.5*	35.3	2.6	-20.9
CCN1CCN(CCCOc2ccccc2-c2ccccc2)CC1	65.5*	13.9	-0.8	-17.9
Cn1c(=O)[nH]c(=O)c2c1nc(Br)n2C/C=N/Nc1ccccc1	65.2*	38.1	-8.4	-27.6
Cc1c(NC(=S)NC(=O)c2sc3ccccc3c2Cl)cccc1C(=O)O	-4.0	-2.8	-3.6	-3.0
CCOC(=O)c1ccccc1NC(=O)c1c(O)c2ccccc2n(CC)c1=O	-4.3	13.9	41.6	-20.0
COc1cc(C(=O)CCN2CCC(c3ccccc3)C2)cc(OC)c1OC (stereo not given)	81.2*	-5.0	-4.8	-3.8
Cc1ccnc(Sc2ccc([N+](=O)[O-])cc2[N+](=O)[O-])n1	100.5*	13.8	-13.6	-32.0
COc1cccc(C(=O)N(Cc2cc3cc(C)ccc3[nH]c2=O)CC2CCCO2)c1 (stereo not given)	75.1*	3.9	21.2	8.2
CCOc1ccc(NC(=S)C(C#N)=C2N(C)c3ccccc3N2C)cc1	1.8	2.5	-5.4	6.3
SMILES	L major viab	WT yeast gro inh	CHOP inhibitor	Arbovirus inh
O=C(Nc1ccc(N2CCN(C(=O)c3ccco3)CC2)c(Cl)c1)c1cc2ccccc2o1	95.9*	21.8	.	-8.6
Clc1ccc(CN2CCCCCCC2)cc1Cl	-6.5	2.6	79.1*	3.7
CCC(C)n1c(-c2cccs2)nc2nc3ccccc3nc21 (stereo not given)	67.0*	-0.5	-11.3	6.4
Cc1nc(Cl)c(C(=O)NC(=O)Nc2cccc(C(F)(F)F)c2)c(C)c1[N+](=O)[O-]	-5.0	-9.6	69.7	6.2
Cc1ccccc1C(=O)Nc1nc(=S)ss1	-6.7	5.8	0.1	14.8
CN(CC(=O)Nc1ccc(S(=O)(=O)N2CCCC2)cc1)Cc1ccc(Cl)cc1Cl	86.1*	38.7	41.4	-17.9
COc1cccc(CNC(=S)Nc2cc(OC)ccc2OC)c1	10.8	8.1	0.0	-4.5
S=C(Nc1ccccc1)N1CCN(C2CCCCC2)CC1	88.3*	-1.0	23.0	9.4
Cc1ccc2nc(NC(=O)c3cccs3)sc2c1	28.4	17.0	66.3	-1.8
CN(C)CCC1CCN(c2cc(C#N)c(C#N)cc2[N+](=O)[O-])CC1	55.2*	-1.9	4.3	-5.0
CC(O)CNc1cnccn1 (stereo not given)	-1.1	-7.7	24.6	10.8
O=C(C1CCC(Cn2c(=S)[nH]c3ccccc3c2=O)CC1)N1CCN(c2ccccn2)CC1 (stereo not given)	99.4*	22.5	23.7	0.8
O=C(O)c1cccc(Oc2ccc([N+](=O)[O-])cc2)c1	58.5*	11.0	14.9	15.8
O=C(Nc1ncc(Cc2cccc(Cl)c2)s1)c1cccs1	84.1*	80.6*	-6.1	-48.5
O=C(NCc1ccccc1)C(c1ccncc1)N(C(=O)c1csnn1)C1CC1 (stereo not given)	-6.2	-2.3	-0.2	1.4
O=C/C(=C\Nc1ccccn1)c1nc2ccccc2o1	73.0*	-3.2	-16.3	1.4
